Potency and activity change, positive = activation data for six compounds are collected here from PubChem BioAssay (Tox21).

A short description of test [1]: qHTS assay to identify small molecule agonists of the constitutive androstane receptor (CAR) signaling pathway - cell viability counter screen (AID 1224836). Also: nearly all actives have a fitted effect of over 45% in size. A digest of the protocol: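 Cells were seeded and incubated 4 hrs. Compounds were added across 15 concentrations together with PK11195 at 0.75 uM final. Plates were incubated 23 hrs at 37 C. CellTiter-Fluor was added and fluorescence measured.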

Test [2] can be described thus: qHTS assay to identify small molecule antagonists of the constitutive androstane receptor (CAR) signaling pathway - cell viability counter screen (AID 1224837). Also: nearly all actives have a fitted effect of over 45% in size. A digest of the protocol:
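HepG2 cells stably carrying hCAR and CYP2B6-2.2kb reporter, stimulated with 50 nM CITCO and compounds at 15 concentrations for 23 h at 37 C. Viability measured by CellTiter-Fluor fluorescence.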

Test [3] concerns the target Nuclear receptor subfamily 1 group I member 3 (Homo sapiens) (UniProt Q14994). Briefly: qHTS assay to identify small molecule antagonists of the constitutive androstane receptor (CAR) signaling pathway (AID 1224838). Also: nearly all actives have a fitted effect of over 40% in size. Also: potency is read from the fitted curve at half-maximal effect. The method in brief:
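HepG2 cells stably carrying hCAR and a CYP2B6-2.2kb luciferase reporter, seeded 4 hrs before compound (15 concentrations). Stimulated with 50 nM CITCO for 24 hr at 37 C. ONE-Glo luminescence read after 30 min at room temperature.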

For test [4] the target is unchanged. Put plainly: qHTS assay to identify small molecule agonists of the constitutive androstane receptor (CAR) signaling pathway (AID 1224839). Also: nearly all actives have a fitted effect of over 15% in size. Also: potency is read from the fitted curve at half-maximal effect. The method in brief:
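Cells were plated and incubated 4 hrs, then dosed with compounds at 15 concentrations. PK11195 was added to 0.75 uM final. After 24 hrs at 37 C, luciferase luminescence was measured.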
In general terms: In qHTS, concentration-response curves come from the screen itself.

A short description of test [5]: qHTS assay to identify small molecule antagonists of the estrogen related receptor signaling pathway with the pleiotropic PPARgamma coactivator (PGC) from Tox21 10K library (AID 1224841; call rule not given here; also: actives are mostly falling curves and most rising ones were filed inactive; nearly all actives have a fitted effect of over 50% in size; also: potency is read from the fitted curve at half-maximal effect). The method in brief: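 PGC/ERR cell line, 2,000 cells/well, pre-incubated 6 hours at 37 C, then exposed to compounds for 18 hours at 37 C; luciferase read with One-Glo luminescence after 30 min at room temperature.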

Test [6] can be described thus: qHTS assay to identify small molecule agonists of the estrogen related receptor signaling pathway with the pleiotropic PPARgamma coactivator (PGC) from Tox21 10K library (AID 1224842). Also: nearly all actives have a fitted effect of over 15% in size. A digest of the protocol:
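Luminescence from One-Glo (30 min, room temperature) measured after PGC/ERR cells had 18 h at 37 C with pinned compound (23 nL in DMSO). Cells had been seeded at 2,000 per well and pre-incubated 6 h.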

A short description of test [7]: qHTS assay to identify small molecule agonists of the hypoxia (HIF-1) signaling pathway - cell viability counter screen (AID 1224844; calls by dose curve; also: nearly all actives have a fitted effect of over 50% in size). The method in brief:
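HRE-bla ME-180 cells, 2,000/well in 0.5% dialyzed FBS medium, treated 17 h at 37C with compounds. Viability read in the same wells as the bla reporter, by CellTiter-Glo luminescence after 30 min at room temperature.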

Test [8] can be described thus: qHTS assay to identify small molecule agonists of H2AX (AID 1224845; active = well fitted activation curve with a large enough effect in the signal ratio in the repeat runs, not every such curve was filed as active; the % refers to the signal ratio; also: potency is read from the fitted curve at half-maximal effect). The method in brief:
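Phospho-H2AX Ser139 measured by HTRF (ex 320 nm; em 665 and 620 nm) after 24 hr antibody incubation. Compounds, 15 concentrations, 0.76% DMSO, were applied to CHO-K1 cells for 3hr at 37C before lysis.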

Test [9] can be described thus: qHTS assay to identify small molecule agonists of H2AX - cell viability counter screen (AID 1224847; calls by dose curve; also: nearly all actives have a fitted effect of over 30% in size; also: potency is read from the fitted curve at half-maximal effect). The method in brief:
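Cytotoxicity counter screen in wild-type CHO-K1 cells: a 3 hr compound treatment at 37C across 15 concentrations, followed by CellTiter-Glo luminescence to gauge viable cells.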

The nature of test [10]: qHTS assay to identify small molecule antagonists of the estrogen related receptor (ERR) signaling pathway from Tox21 library (AID 1224848). Also: nearly all actives have a fitted effect of over 50% in size. Also: potency is read from the fitted curve at half-maximal effect. A digest of the protocol:
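Antagonist-mode screen of the Tox21 10K library in an NTP-provided ERR reporter cell line; 18 h compound exposure at 37 C, luminescence measured with ONE-Glo.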

Test [11] is described as follows: qHTS assay to identify small molecule agonists of the estrogen related receptor (ERR) signaling pathway from Tox21 library (AID 1224849; calls by dose curve; also: nearly all actives have a fitted effect of over 15% in size). The note with it: ERR reporter cell line, ONE-Glo luciferase, 18 h. The method in brief: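 ERR reporter cells (NTP line) pre-incubated 6 hours at 37 C, then exposed to compounds for 18 hours at 37 C. ONE-Glo luciferase luminescence was read after 30 minutes at room temperature.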

The nature of test [12]: qHTS RealTime-Glo MT Cell Viability Assay in HEK293 cells - 32 hour (AID 1224868). Also: nearly all actives have a fitted effect of over 50% in size. Also: potency is read from the fitted curve at half-maximal effect. A digest of the protocol:
(§1)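 Reads taken at 0, 8, 16, 24, 32 and 40 h from the same wells. HEK293 cells (600/well) carried RealTime-Glo reagents from seeding, with compound added after a 5 h settle at 37 C.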

A short description of test [13]: A CellTox Green Cytotoxicity Assay to monitor cytotoxicity in HEK293 cells - 0 hour (AID 1224869). Also: nearly all actives have a fitted effect of over 50% in size. A digest of the protocol:
(§2)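 HEK293 cells, 600/well, were preincubated 5 hours and then exposed to compounds at 37 C for up to 40 hours. A cell-impermeant cyanine dye staining dead-cell DNA was read by fluorescence at 0, 8, 16, 24, 32 and 40 h time points.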

Test [14] can be described thus: A CellTox Green Cytotoxicity Assay to monitor cytotoxicity in HEK293 cells - 40 hour (AID 1224871). Also: nearly all actives have a fitted effect of over 45% in size. Also: potency is read from the fitted curve at half-maximal effect. The method in brief: as §2
The nature of test [15]: qHTS RealTime-Glo MT Cell Viability Assay in HEK293 cells - 16 hour (AID 1224872). Also: nearly all actives have a fitted effect of over 50% in size. Also: potency is read from the fitted curve at half-maximal effect. The method in brief:
as §1

Test [16] can be described thus: qHTS assay to identify small molecule antagonists of the estrogen related receptor signaling pathway with the pleiotropic PPARgamma coactivator (PGC) from Tox21 10K library - cell viability counter screen (AID 1224840; active = well fitted cell-killing curve with a large enough effect in the repeat runs, not every such curve was filed as active; also: nearly all actives have a fitted effect of over 40% in size). The method in brief:
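PGC/ERR cells (2,000/well) plated 6 h, then compound-treated for 17.5 h at 37 C. Viability measured by CellTiter-Fluor fluorescence after 30 min at 37 C, multiplexed with the pathway assay.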

A short description of test [17]: qHTS RealTime-Glo MT Cell Viability Assay in HepG2 cells - 24 hour (AID 1224867). Also: nearly all actives have a fitted effect of over 50% in size. A digest of the protocol: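 HepG2 suspension premixed with RealTime-Glo reagents is plated at 600 cells per well and left 5 h at 37 C/5% CO2. Compounds in DMSO then go in, and bioluminescence reflecting viable cell number is recorded over 40 h.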
Test [18] can be described thus: qHTS RealTime-Glo MT Cell Viability Assay in HepG2 cells - 40 hour (AID 1224870). Also: nearly all actives have a fitted effect of over 50% in size. The method in brief:
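Real-time viability: cells seeded at 600 per well together with NanoLuc and cell-permeant prosubstrate, compounds added after 5 h incubation. Luminescence tracked at 0, 8, 16, 24, 32 and 40 h of exposure.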

For test [19], the target named is Thyrotropin receptor (Homo sapiens) (UniProt P16473). Briefly: qHTS assay to identify small molecule agonists of the thyroid stimulating hormone receptor (TSHR) signaling pathway (AID 1224843; calls by dose curve; also: nearly all actives have a fitted effect of over 45% in size). A digest of the protocol: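 Screening of the Tox21 10K collection used HEK293 cells engineered with TSHR at 800 cells per well. After a 30-min room-temperature compound exposure, HTRF cAMP reagents were added and fluorescence recorded 1 h later.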

Test [20] can be described thus: qHTS assay to identify small molecule agonists of the hypoxia (HIF-1) signaling pathway (AID 1224846; active = well fitted activation curve with a large enough effect in the signal ratio in the repeat runs, not every such curve was filed as active; the % refers to the signal ratio). The method in brief: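 HRE-bla ME-180 beta-lactamase reporter cells in medium with 0.5% dialyzed FBS, pre-incubated 5 h then exposed to compounds 17 h at 37C, 5% CO2; reporter induction read with CCF4-AM FRET substrate.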

The structures appear in SMILES notation. “And” between values parts separate entries of the source, which are not always exact repeats. Equal values may be shown once. Inconclusive results are not listed. A structure can be active in one record and inactive in another. The source made the active and inactive calls. Unless noted, calls follow the shape of the dose curve; as a rule, active = well fitted curve in the direction sought with a large enough effect in the repeat runs; inconclusive = weak or mixed curves; inactive = no such curve, though single readings can be large; an effect the other way counts as inactive or inconclusive.
% is scaled to controls: 0 for no effect and ±100 for the full control effect.

Chain of Thyrotropin receptor (Homo sapiens) (P16473 whole entry, looked up): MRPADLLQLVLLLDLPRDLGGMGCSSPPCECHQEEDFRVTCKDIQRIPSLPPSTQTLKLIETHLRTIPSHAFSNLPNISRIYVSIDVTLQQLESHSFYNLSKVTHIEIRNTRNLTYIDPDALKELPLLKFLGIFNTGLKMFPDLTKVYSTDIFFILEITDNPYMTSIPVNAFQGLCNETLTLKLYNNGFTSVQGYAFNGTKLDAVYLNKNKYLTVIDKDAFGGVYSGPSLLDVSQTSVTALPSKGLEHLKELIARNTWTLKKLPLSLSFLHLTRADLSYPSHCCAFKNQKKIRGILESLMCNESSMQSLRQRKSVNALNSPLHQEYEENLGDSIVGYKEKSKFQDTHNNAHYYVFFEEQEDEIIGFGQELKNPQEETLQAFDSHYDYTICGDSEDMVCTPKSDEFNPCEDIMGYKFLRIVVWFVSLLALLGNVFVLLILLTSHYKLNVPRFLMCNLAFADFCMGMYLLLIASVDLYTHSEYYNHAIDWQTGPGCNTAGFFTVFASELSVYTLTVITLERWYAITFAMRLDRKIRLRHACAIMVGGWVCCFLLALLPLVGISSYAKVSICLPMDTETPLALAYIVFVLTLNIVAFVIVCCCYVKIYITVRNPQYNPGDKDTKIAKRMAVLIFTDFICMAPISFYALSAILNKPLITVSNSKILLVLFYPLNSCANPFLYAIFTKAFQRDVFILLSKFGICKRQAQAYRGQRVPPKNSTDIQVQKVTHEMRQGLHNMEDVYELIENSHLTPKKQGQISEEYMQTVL
Chain of Nuclear receptor subfamily 1 group I member 3 (Homo sapiens) (Q14994 whole entry, looked up): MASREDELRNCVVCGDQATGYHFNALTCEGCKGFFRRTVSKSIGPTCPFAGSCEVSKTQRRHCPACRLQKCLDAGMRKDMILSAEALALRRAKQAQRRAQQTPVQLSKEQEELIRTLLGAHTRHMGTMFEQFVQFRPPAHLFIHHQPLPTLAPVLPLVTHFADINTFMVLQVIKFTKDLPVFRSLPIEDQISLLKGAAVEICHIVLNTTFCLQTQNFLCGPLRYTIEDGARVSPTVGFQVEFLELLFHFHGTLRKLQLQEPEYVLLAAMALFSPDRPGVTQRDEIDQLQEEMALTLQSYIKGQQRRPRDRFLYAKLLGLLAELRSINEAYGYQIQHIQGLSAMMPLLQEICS

For `BrC1CCC(Br)C(Br)CCC(Br)C(Br)CCC1Br` (stereo not drawn), the Potency entry in [1], in test [2], in test [4], in [6], in test [7] and in [12] was “inactive” each time. Further, the Potency entry in test [13], in test [14] and in [15] was “inactive” throughout. For the same compound, the Potency is 21.6 µM (active) and 25.9 µM (active) in test [3]; 30.5 µM (active) in [5]; 89.4 µM (active) in [8]; 79.7 µM (active) and 95.6 µM (active) in test [9]; 27.2 µM (active) and 58 µM (active) in test [10]. Further, the activity change, positive = activation in [11] (at 92.4 µM (top of the series)) was -60.1% (inactive) and -54.5% (inactive).

Consider `CC(C(O)c1ccc(O)cc1)N1CCC(Cc2ccccc2)CC1` (stereo not drawn), for which the Potency result in test [1], in test [2], in test [16], in [5], in [6] and in [7] was “inactive” throughout. Moreover, the Potency result in [8], in test [9], in test [17], in [12], in test [13] and in test [18] was “inactive” in each case. The Potency entry in [14] and in [15] was “inactive” in each case. Besides, the activity change, positive = activation in test [11] (at 42.5 µM (top of the series)) was -0.85% (inactive).

As to `NC(N)=Nc1nc(CSCC/C(N)=N/S(N)(=O)=O)cs1`, the Potency result in test [1], in test [2], in [16], in test [5], in test [6] and in test [7] was “inactive” each time. Also, the Potency result in [8], in [9], in test [10], in test [17], in test [12] and in test [13] was “inactive” each time. For the same compound, the Potency result in test [18] and in test [14] was “inactive” throughout. Besides, the activity change, positive = activation in test [11] (at 42.5 µM (top of the series)) is 8.96% (inactive); in test [11] (at 92.4 µM (top of the series)), 4.57% (inactive).

For `c1ccc2cc3c(ccc4ccccc43)cc2c1`, the Potency result in test [1], in test [2], in test [3], in test [16], in test [19] and in test [7] was “inactive” each time. Further, the Potency result in test [8], in [20], in test [9], in test [17], in test [12] and in test [13] was “inactive” each time. Also, the Potency result in test [18] and in test [14] was “inactive” throughout. Moreover, the Potency in [4] was 30.7 µM (active) and 27.3 µM (active).

As for `CC(=O)O[C@]1(C(C)=O)CC[C@H]2[C@@H]3C[C@H](C)C4=CC(=O)CC[C@]4(C)[C@H]3CC[C@@]21C`, the Potency result in [1], in test [2], in [3], in test [4], in [16] and in test [19] was “inactive” throughout. The Potency result in test [7], in test [8], in test [20], in test [9], in test [17] and in test [13] was “inactive” in each case. Moreover, the Potency in test [12] is 19.5 µM (active) and 10.7 µM (active); in test [14] it was 48.9 µM (active) and inactive; in [15] it was 17.4 µM (active).

As to `CC(C)(C)c1cc(C(C)(C)C)c(O)c(C(C)(C)C)c1`, the Potency result in test [1], in test [2], in test [16], in test [19], in [17] and in [12] was “inactive” each time. Besides, the Potency entry in [13], in test [18] and in test [15] was “inactive” throughout. The Potency was 12.2 µM (active) in test [4]; 101 µM (active) in test [9]; 54.9 µM (active) and 34.7 µM (active) in [14].
